Measurements reported in PubChem BioAssay (NCATS).
Inconclusive results are not listed. Where a call stands in place of a potency, no number is given. The source made the active and inactive calls. Calls come from the whole dose curve; as a rule, active = well fitted inhibition curve with a large enough effect; inconclusive = small, poorly fitted or top-dose-only effect; inactive = flat fitted curve, though single readings scatter.

Target: Calcium and integrin-binding protein 1 (Homo sapiens) (UniProt Q99828)
Assay: Primary qHTS for Identification of Calcium Integrin Binding Protein 1 (CIB1) Competitor (AID 1508620);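 note: GST tagged CIB1 binding a fluorescein labelled alphaIIb integrin peptide tracer; top concentration of the series differs between compounds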
Conditions: CIB1-GST / FITC-alphaIIb peptide fluorescence polarization; series mostly up to 114 µM
In short: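 CIB1-GST (1 uM final) and compound incubated 15 min at room temperature before adding FITC-alphaIIb peptide tracer (100 nM final). Competition for binding read by fluorescence polarization (ex 480, em 540) after another 15 min at room temperature.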

Calcium and integrin-binding protein 1 (Homo sapiens), sequence (Q99828 whole entry, looked up): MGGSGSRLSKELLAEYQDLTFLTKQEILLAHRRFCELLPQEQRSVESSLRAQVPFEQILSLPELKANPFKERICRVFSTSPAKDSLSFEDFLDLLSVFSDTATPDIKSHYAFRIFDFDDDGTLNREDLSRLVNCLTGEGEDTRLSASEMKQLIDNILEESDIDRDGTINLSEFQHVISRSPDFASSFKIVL

| SMILES | Potency |
| --- | --- |
| C=CCNc1oc(-c2cccc(Cl)c2)nc1C#N | inactive |
| Cc1cc(C)n2ncc(C(=O)Nc3ccc4c(c3)OCCO4)c2n1 | inactive |
| C[C@@](Cc1ccccc1)(C(=O)O)N1C(=O)c2ccc(C(=O)O)cc2C1=O | inactive |
| O=C1CCCC2=C1C1(CCCC1)N=C(Nc1nc3cc(Br)ccc3o1)N2 | inactive |
| COc1ccc(C(=O)N(Cc2ccco2)Cc2ccco2)c(O)c1 | inactive |
| Cc1cccc(-n2cnc3cc(C(=O)N4CCC(Br)CC4)ccc32)c1 | inactive |
| Cc1ccc(N2CCC(CNc3nc(-c4ccccc4C(C)C)ncc3C)CC2)cn1 | inactive |
| O=c1c2ccccc2nc2sc(NCc3ccc(Cc4ccccc4)cc3)nn12 | inactive |
| CN(C)c1cnc2c(O)ccc([S+](=O)([O-])Nc3ccccc3F)c2c1 | inactive |
| COc1ccc(C2=Nn3c(nnc3-c3ccc(OC)c(OC)c3)SC2)cc1 | inactive |
| Cc1ccc(NS(=O)(=O)c2cccc(F)c2)cc1C | inactive |
| COc1cc(OC)c(C(CC(=O)N2CC(C)CC(C)C2)c2ccc3c(c2)OCO3)c(OCC#N)c1 (configuration not stated) | inactive |
| Cc1ccc2nsnc2c1S(=O)(=O)Nc1cccc2cccnc12 | inactive |
| Cc1ccc2nc3sc(C(=O)N4CCCCC4)cc3cc2c1 | inactive |
| Cc1ccc(N2CCN(S(=O)(=O)c3ccc4c(c3)CC(=O)N4)CC2)cc1 | inactive |
| O=C(NC1CCCc2c1cnn2-c1ccc(F)cc1F)c1ccncc1 (configuration not stated) | inactive |
| O=C(O)c1cccc2c1C(=O)N(c1ccccc1)C2 | inactive |
| COc1cccc(Cn2ncc3c4sc(SC)cc4n(C)c3c2=O)c1 | inactive |
| Cn1nnnc1Sc1ncnc2scc(-c3cccc4ccccc34)c12 | inactive |
| NC(=O)C1CCN(c2nc(-c3ccc(Br)cc3)cs2)CC1 | inactive |
| Cc1cnc(-c2ccccc2C2COC2)nc1NCC1CCN(c2cccnc2)CC1 | inactive |
| Cc1cccc(C)c1-n1c(SCC(=O)Nc2ccc(C(=O)O)cc2)nnc1-c1ccc([S+](=O)([O-])N2CCCC2)cc1 | inactive |
